Reference: the supplement of paper PMC10849652
About 7,900 targets were measured; listed, in parts, are those with a hit and a random draw of the rest. About 0.6% of all pairs of compound and target were hits.

Tests used:
Assay in all cases: log2 fold change, soluble protein after heating vs DMSO (PISA); higher = thermal stabilisation; K562 cells, 10 uM, 30 min; active = over 0.2 and 3.5 SD of the protein, either way, in both replicates (recomputed)
[1] = compound: CC[C@@H]1C(=O)N(C)c2cnc(Nc3ccc(C(=O)NC4CCN(C)CC4)cc3OC)nc2N1C1CCCC1
Procedure, shortened: (§1)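 Thermal stability values are relative to control samples and come from duplicates. They are expressed as log2 fold changes. For measurement, K562 cells (2×10^6 cells/mL) received 10 μM compound for 30 min, and aliquots were heated for 3 min over 48°C-58°C, pooled, and extracted at 4°C in PBS with 0.5% NP-40. Soluble protein, the supernatant after 21,000xg for 90 min, was quantified by TMTpro 16plex LC-MS/MS with equalised channel sums.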

[2] = compound: CC[C@H](C)N1C=C(C2=C(C=C(C=C21)C3=CN=C(C=C3)N4CCNCC4)C(=O)NCC5=C(C=C(NC5=O)C)C)C
Procedure, shortened: as §1

[3] = compound: CN(C)CC(=O)Nc1ccc2[nH]c(=O)c3ccccc3c2c1
Procedure, shortened: as §1

[4] = compound: CN(CCOC1=CC=C(C=C1)C[C@H]2C(=O)NC(=O)S2)C3=CC=CC=N3 (racemic) [rosiglitazone]
Procedure, shortened: as §1

[5] = compound: CN1C2=C(C3=C1C(=O)N(N=C3)CC4=CC(=CC=C4)N)SC(=C2)S(=O)C
Procedure, shortened: as §1

[6] = compound: CN1CCN(CCOc2cc(OC3CCOCC3)c3c(Nc4c(Cl)ccc5c4OCO5)ncnc3c2)CC1 [saracatinib]
Procedure, shortened: as §1

[7] = compound: CNC(=O)c1ccc(Nc2ncc(C(F)(F)F)c(NCc3nccnc3N(C)S(C)(=O)=O)n2)cc1 [defactinib]
Procedure, shortened: as §1

[8] = compound: CNCc1ccc(-c2[nH]c3cc(F)cc4c3c2CCNC4=O)cc1 [rucaparib]
Procedure, shortened: as §1

[9] = compound: CNc1nc(-c2ccc3c(N)n[nH]c3c2)cc(N2C[C@@H](C(=O)NC3CCCCC3)CC[C@H]2C)n1
Procedure, shortened: as §1

[10] = compound: COC(=O)N[C@@H](C)CNc1nccc(-c2cn(C(C)C)nc2-c2cc(Cl)cc(NS(C)(=O)=O)c2F)n1 [encorafenib]
Procedure, shortened: as §1

[11] = compound: COC(=O)[C@H](CCSC)NC(=O)C1=C(C=C(C=C1)NC[C@H](CS)N)C2=CC=CC=C2
Procedure, shortened: as §1

[12] = compound: CC[C@@H]1C(=O)N(C)c2cnc(Nc3ccc(C(=O)N[C@H]4CC[C@H](N5CCN(CC6CC6)CC5)CC4)cc3OC)nc2N1C(C)C [volasertib]
Procedure, shortened: as §1

[13] = compound: CC[C@H](C)[C@@H](C(=O)N[C@@H]([C@@H](C)O)C(=O)N[C@@H](CC(C)C)C(=O)[C@]1(CO1)C)NC(=O)[C@H]([C@@H](C)CC)N(C)C(=O)C [epoxomicin]
Procedure, shortened: as §1

[14] = compound: CCn1c(C(=O)N(C2CC2)C2CC2)cc2c3c(ncn3C)c(Nc3cc(C)n(C)n3)nc21
Procedure, shortened: as §1

[15] = compound: CCn1cc(-c2ccnc3[nH]c(-c4cccc(CN(C)C)c4)cc23)c(-c2ccc(NC(=O)N(C)C)cc2)n1
Procedure, shortened: as §1

[16] = compound: CN1CCC(CNc2ccc3ncc(-c4cccc(OC(F)(F)F)c4)n3n2)CC1
Procedure, shortened: as §1

[17] = compound: CN1CC[C@H](c2c(O)cc(O)c3c(=O)cc(-c4ccccc4Cl)oc23)[C@H](O)C1 [alvocidib]
Procedure, shortened: as §1

[18] = compound: CN1CCc2c(c3ccccc3n2Cc2ccc(C(=O)NO)cc2)C1 [Tubastatin A]
Procedure, shortened: as §1

[19] = compound: CNC(=O)C1=CC=CC=C1NC2=NC(=NC=C2Cl)NC3=C(C=C(C=C3)N4CCOCC4)OC
Procedure, shortened: as §1

[20] = compound: CN1CCN(c2nc(C3=C(c4c[nH]c5ccccc45)C(=O)NC3=O)c3ccccc3n2)CC1 [sotrastaurin]
Procedure, shortened: as §1

Measured: log2 fold change

PAN2 (UniProt Q504Q3)
active: [8] -0.656
inactive: [1] 0.101 | [2] 0.167 | [3] 0.006 | [4] 0.181 | [5] 0.143 | [6] 0.113 | [7] 0.001 | [9] -0.048 | [10] 0.073 | [11] -0.045

PKN2 (UniProt Q16513)
Sequence of UniProt Q16513 (Q16513 whole entry, looked up): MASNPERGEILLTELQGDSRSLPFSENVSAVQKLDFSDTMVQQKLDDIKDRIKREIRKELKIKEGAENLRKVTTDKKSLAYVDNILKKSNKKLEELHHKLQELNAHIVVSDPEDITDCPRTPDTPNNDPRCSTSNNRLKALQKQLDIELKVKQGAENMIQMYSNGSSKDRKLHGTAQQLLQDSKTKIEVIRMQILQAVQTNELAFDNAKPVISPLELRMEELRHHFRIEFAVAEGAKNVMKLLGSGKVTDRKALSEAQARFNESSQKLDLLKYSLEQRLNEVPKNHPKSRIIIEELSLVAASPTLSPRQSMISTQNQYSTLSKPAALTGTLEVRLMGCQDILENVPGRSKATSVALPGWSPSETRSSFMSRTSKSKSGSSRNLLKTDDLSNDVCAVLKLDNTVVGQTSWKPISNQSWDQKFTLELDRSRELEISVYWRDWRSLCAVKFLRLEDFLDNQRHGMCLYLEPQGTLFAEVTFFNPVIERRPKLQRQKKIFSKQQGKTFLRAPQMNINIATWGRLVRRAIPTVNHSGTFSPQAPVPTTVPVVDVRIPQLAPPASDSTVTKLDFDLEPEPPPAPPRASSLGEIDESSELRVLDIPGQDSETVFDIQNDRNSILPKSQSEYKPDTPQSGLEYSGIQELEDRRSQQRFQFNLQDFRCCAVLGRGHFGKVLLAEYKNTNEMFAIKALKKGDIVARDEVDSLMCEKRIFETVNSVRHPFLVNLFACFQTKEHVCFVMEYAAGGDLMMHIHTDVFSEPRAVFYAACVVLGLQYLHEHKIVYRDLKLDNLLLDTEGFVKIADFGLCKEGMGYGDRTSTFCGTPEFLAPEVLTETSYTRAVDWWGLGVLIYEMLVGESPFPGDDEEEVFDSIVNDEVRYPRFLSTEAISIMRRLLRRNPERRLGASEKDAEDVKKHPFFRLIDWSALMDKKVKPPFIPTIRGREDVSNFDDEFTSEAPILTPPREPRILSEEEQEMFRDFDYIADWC
inactive: [12] -0.135 | [2] 0.159 | [13] -0.027 | [14] -0.197 | [15] -0.046 | [3] 0.009 | [4] 0.026 | [5] 0.027 | [6] -0.059 | [17] -0.159 | [18] 0.025 | [19] 0.037 | [7] -0.099 | [8] -0.039 | [9] -0.037 | [10] 0.024 | [11] -0.05
active: [16] -0.288

PPP1R12B isoform 6 (UniProt O60237)
Sequence of UniProt O60237 (O60237 whole entry, looked up): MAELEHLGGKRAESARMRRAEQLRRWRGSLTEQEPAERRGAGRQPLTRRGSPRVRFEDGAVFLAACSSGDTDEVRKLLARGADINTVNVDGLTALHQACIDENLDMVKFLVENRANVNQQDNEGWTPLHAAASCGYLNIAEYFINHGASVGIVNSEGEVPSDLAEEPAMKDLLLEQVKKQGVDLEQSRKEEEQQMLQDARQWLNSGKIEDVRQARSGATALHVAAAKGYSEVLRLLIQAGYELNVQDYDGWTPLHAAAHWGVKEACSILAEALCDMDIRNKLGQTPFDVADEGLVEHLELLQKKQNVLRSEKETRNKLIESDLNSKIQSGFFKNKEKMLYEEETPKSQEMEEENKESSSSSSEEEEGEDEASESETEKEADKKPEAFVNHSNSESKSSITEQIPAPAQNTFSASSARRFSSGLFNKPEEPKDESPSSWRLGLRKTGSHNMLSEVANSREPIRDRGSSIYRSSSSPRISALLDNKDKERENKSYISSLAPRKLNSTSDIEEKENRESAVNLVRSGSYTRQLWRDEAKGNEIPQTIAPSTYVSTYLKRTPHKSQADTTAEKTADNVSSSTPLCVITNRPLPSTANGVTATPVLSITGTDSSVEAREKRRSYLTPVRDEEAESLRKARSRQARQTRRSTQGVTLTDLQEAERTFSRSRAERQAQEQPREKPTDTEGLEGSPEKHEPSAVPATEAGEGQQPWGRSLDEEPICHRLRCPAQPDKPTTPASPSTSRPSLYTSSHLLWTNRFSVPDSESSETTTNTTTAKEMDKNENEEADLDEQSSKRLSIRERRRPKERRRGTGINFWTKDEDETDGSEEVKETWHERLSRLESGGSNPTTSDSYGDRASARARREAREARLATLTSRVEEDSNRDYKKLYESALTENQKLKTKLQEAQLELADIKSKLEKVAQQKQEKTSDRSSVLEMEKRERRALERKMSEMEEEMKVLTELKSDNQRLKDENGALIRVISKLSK
inactive: [2] 0.088 | [14] -0.11 | [4] 0.006 | [19] 0

PSMC3 (UniProt E9PLG2)
inactive: [13] -0.273 | [3] -0.238 | [4] 0.043 | [5] 0.046 | [6] -0.197 | [20] 0.081 | [18] 0.079 | [7] 0.172 | [9] -0.252 | [11] -0.026

PDE4DIP (UniProt E9PS60)
inactive: [1] 0.047 | [14] -0.072 | [3] 0.095 | [17] 0.095 | [19] -0.196 | [7] 0.095 | [8] 0.172 | [10] 0.125 | [11] 0.032

PSMD8 (UniProt K7EK21)
inactive: [17] 0.25

PDE4A (UniProt P27815)
inactive: [12] -0.331 | [13] -0.124 | [14] 0.099 | [3] 0.082 | [4] 0.078 | [17] -0.263 | [18] 0.054 | [19] 0.017 | [7] -0.145 | [11] -0.018

POLR3D (UniProt P05423)
active: [12] -0.394
inactive: [2] 0.107 | [13] -0.066 | [14] -0.06 | [15] 0.032 | [3] 0.018 | [4] -0.005 | [5] 0.61 | [16] -0.035 | [6] 0.264 | [20] -0.029 | [17] 0.024 | [18] 1.53 | [19] -0.074 | [7] -0.027 | [9] 0.425 | [11] -0.08

PUF60 isoform 2 (UniProt Q9UHX1)
Sequence of UniProt Q9UHX1 (Q9UHX1 whole entry, looked up): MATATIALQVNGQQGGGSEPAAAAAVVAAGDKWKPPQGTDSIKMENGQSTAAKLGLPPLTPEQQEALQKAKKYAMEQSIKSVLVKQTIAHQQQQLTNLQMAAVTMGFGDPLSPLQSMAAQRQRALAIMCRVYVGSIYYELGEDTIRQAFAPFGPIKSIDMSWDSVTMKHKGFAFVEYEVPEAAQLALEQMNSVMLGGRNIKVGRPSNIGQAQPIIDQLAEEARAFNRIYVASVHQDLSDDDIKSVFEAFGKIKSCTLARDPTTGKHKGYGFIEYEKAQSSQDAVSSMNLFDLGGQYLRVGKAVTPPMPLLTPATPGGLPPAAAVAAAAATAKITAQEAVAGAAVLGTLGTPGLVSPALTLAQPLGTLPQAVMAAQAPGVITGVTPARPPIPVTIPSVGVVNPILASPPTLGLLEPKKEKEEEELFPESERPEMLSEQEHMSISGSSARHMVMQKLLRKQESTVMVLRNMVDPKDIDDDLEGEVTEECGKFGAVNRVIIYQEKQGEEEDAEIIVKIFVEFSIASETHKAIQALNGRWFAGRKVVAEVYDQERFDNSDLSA
inactive: [12] -0.372 | [3] 0.067 | [4] -0.011 | [5] -0.259 | [6] 0.107 | [17] -0.306 | [18] 0.202 | [7] -0.165 | [9] -0.403 | [11] -0.089

PMS2CL (UniProt Q68D20)
inactive: [2] -0.126 | [13] 0.126

PCBP2 (UniProt F8VZX2)
inactive: [2] 0.075 | [14] 0.073 | [4] 0.065 | [5] 0.098 | [6] 0.009 | [17] -0.3 | [19] 0.06 | [9] 0.084

PTK2B (UniProt Q14289)
active: [12] -1.28
inactive: [2] -0.244 | [13] -0.012 | [14] -0.198 | [15] -0.141 | [3] 0.017 | [4] 0.165 | [5] 0.082 | [16] -0.051 | [6] 0.163 | [20] -0.104 | [18] 0.078 | [19] 0.309 | [7] 0.36 | [9] -0.034 | [11] -0.155

PLCXD1 (UniProt Q9NUJ7)
inactive: [4] 0.009

PSMD8 (UniProt K7ERW6)
inactive: [3] 0.027 | [18] 0.235 | [7] 0.011 | [11] 0.066

PIM1 isoform 2 (UniProt P11309)
active: [16] 2.26
inactive: [15] -0.068

PIAS4 (UniProt Q8N2W9)
Sequence of UniProt Q8N2W9 (Q8N2W9 whole entry, looked up): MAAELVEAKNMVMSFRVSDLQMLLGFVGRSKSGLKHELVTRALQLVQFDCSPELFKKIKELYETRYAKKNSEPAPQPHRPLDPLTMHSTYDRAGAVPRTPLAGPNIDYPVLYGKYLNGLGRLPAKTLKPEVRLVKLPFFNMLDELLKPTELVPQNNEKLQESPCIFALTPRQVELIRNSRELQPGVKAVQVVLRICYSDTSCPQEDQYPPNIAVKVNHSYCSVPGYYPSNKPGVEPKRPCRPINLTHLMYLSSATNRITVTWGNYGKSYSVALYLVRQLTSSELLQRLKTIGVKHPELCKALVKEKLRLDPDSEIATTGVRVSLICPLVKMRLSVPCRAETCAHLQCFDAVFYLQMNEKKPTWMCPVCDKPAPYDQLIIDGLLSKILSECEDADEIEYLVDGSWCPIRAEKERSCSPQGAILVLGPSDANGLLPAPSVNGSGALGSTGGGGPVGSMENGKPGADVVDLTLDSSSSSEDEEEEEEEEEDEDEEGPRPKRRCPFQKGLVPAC
inactive: [12] -0.406 | [13] 0.11 | [15] -0.064 | [5] 0.173 | [16] 0.062 | [6] -0.207 | [18] -0.057 | [9] -0.043

PTP4A3 (UniProt O75365)
Sequence of UniProt O75365 (O75365 whole entry, looked up): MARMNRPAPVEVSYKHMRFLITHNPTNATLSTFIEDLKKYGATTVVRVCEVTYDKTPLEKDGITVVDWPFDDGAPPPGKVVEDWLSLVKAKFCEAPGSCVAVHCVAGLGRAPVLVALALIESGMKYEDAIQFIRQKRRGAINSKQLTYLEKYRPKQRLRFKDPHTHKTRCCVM
active: [7] -1.14
inactive: [3] 0.205 | [4] 0.045 | [11] -0.029

PBX2 (UniProt P40425)
Sequence of UniProt P40425 (P40425 whole entry, looked up): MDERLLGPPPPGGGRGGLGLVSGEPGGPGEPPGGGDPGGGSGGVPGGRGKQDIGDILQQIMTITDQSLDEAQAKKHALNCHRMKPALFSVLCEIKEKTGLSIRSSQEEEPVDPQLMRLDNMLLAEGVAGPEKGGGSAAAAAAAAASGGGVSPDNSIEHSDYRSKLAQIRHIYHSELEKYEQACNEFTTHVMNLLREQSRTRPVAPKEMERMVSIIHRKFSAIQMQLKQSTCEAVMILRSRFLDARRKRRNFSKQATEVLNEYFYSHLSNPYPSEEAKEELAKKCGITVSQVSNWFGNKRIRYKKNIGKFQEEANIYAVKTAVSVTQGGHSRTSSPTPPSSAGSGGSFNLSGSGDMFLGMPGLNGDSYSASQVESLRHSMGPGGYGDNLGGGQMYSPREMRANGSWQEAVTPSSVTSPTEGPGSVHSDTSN
inactive: [12] -0.251 | [2] 0.025 | [13] 0.123 | [14] -0.03 | [15] -0.009 | [3] 0.023 | [4] 0.052 | [5] -0.056 | [16] 0.024 | [6] 0.082 | [20] -0.023 | [17] -0.141 | [18] -0.069 | [19] -0.022 | [7] -0.36 | [9] -0.046 | [11] -0.044

PI4K2B (UniProt Q8TCG2)
Sequence of UniProt Q8TCG2 (Q8TCG2 whole entry, looked up): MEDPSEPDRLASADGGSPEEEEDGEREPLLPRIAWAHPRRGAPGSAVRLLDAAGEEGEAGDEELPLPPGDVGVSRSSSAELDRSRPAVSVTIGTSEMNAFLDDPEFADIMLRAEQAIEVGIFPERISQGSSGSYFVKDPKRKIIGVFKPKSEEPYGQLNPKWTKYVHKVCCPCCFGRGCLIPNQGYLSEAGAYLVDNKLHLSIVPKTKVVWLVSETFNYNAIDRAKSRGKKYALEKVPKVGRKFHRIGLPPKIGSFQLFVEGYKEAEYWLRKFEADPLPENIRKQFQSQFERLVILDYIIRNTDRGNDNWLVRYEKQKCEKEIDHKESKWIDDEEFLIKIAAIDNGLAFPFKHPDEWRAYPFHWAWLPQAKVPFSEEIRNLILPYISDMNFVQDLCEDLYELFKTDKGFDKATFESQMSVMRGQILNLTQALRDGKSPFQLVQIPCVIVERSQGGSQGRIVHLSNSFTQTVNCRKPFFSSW
inactive: [1] -0.147 | [2] -0.039 | [14] -0.057 | [15] 0.045 | [3] -0.024 | [4] 0.004 | [5] 0.079 | [16] -0.1 | [6] -0.067 | [20] 0.04 | [17] -0.05 | [18] 0.028 | [19] -0.016 | [7] 0.003 | [8] 0.097 | [9] -0.096 | [10] -0.148 | [11] -0.099

PSMC1 (UniProt G3V4X1)
inactive: [12] 0.141 | [2] -0.01 | [14] -0.135 | [15] 0.108 | [16] -0.282 | [17] 0.031 | [19] -0.011

PRKD3 (UniProt O94806)
Sequence of UniProt O94806 (O94806 whole entry, looked up): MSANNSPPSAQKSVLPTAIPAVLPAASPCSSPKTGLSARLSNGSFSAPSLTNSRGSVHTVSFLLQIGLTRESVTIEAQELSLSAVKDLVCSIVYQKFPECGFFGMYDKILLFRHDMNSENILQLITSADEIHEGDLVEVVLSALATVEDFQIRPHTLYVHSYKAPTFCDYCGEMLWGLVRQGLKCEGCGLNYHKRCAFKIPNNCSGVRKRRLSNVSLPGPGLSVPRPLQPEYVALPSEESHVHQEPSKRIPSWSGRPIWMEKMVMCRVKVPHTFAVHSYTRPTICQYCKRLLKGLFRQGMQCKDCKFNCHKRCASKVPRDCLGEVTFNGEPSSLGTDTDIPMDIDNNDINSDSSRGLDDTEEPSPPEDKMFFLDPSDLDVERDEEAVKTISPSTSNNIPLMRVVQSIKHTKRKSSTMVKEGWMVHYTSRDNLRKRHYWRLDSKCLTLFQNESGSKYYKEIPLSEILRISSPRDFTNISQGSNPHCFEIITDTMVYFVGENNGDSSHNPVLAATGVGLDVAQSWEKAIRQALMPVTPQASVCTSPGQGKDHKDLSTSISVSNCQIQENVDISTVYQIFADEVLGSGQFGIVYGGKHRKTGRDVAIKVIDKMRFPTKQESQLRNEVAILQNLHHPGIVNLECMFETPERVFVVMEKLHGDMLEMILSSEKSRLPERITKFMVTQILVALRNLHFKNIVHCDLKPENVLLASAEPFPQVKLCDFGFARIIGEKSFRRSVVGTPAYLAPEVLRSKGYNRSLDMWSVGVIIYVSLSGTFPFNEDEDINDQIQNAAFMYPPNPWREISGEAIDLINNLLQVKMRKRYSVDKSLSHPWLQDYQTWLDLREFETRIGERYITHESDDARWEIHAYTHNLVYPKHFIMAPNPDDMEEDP
inactive: [14] -0.033 | [15] -0.125 | [3] 0.059 | [4] 0.192 | [5] -0.002 | [16] -0.418 | [6] 0.023 | [20] -0.31 | [17] 0.066 | [19] -0.335 | [7] -0.068 | [9] 0.002 | [11] -0.058

PEX5 isoform 4 (UniProt P50542)
inactive: [13] 0.2 | [14] 0.096 | [3] -0.017 | [5] 0.366 | [6] -0.425 | [20] -0.207 | [17] -0.088 | [18] 0.077 | [19] 0.178 | [7] 0.006 | [9] 0.182 | [11] -0.097

PDE6D (UniProt O43924)
inactive: [2] -0.179 | [13] 0.105 | [14] 0.26 | [15] -0.29 | [3] 0.05 | [4] -0.054 | [5] -0.096 | [16] 0.061 | [6] -0.074 | [20] 0.035 | [17] -0.051 | [18] 0.029 | [19] -0.102 | [7] -0.043 | [9] 0.119 | [11] 0.068

PSMA3 (UniProt G3V4X5)
inactive: [12] 0.139 | [3] 0.084 | [4] 0.122 | [7] 0.061 | [11] -0.208

PMVK (UniProt Q15126)
inactive: [2] 0.069 | [13] 0.003 | [14] 0.028 | [15] 0.142 | [3] 0.018 | [4] 0.067 | [5] 0.036 | [16] 0.057 | [6] -0.021 | [20] -0.003 | [17] -0.032 | [18] 0.229 | [19] -0.051 | [7] 0.02 | [9] -0.039 | [11] -0.368

PUM1 (UniProt Q14671)
inactive: [14] -0.01 | [15] -0.084 | [5] 0.078 | [16] -0.026 | [6] -0.155 | [17] -0.083 | [18] 0 | [19] -0.348 | [9] -0.232

PHRF1 (UniProt Q9P1Y6)
inactive: [12] 0.373 | [14] 0.035 | [19] -0.022

PLK1 (UniProt P53350)
inactive: [2] 0.049 | [13] 0.044 | [14] -0.023 | [15] 0.033 | [3] -0.016 | [4] 0.016 | [5] -0.029 | [16] -0.068 | [6] 0.034 | [20] -0.223 | [17] 0.14 | [18] -0.058 | [7] -0.165 | [8] 0.052 | [9] -0.008 | [10] 0.058 | [11] -0.013
active: [12] -2.06 | [19] -2.06
